Hit rate of the full screen: of about 16,000 compounds, about 2,600 (16%) were called active. Roughly 20% stayed inconclusive and do not appear here. Calls follow the shape of the dose curve; as a rule, active = well fitted curve in the direction sought with a large enough effect; inconclusive = small, poorly fitted or top-dose-only effect, or effect the other way; inactive = no such curve, though single readings can be large or run the other way. The list is a sample of the results.
Biological target: Cytochrome P450 2D6 (Homo sapiens) (UniProt P10635)
Assay: Cytochrome panel assay with activity outcomes
Settings: recombinant CYP, pro-luciferin dealkylation, luminescence, p450-cyp2d6; series mostly up to 57.1 µM
% is scaled to controls: 0 for no effect and ±100 for the full control effect.

Sequence of Cytochrome P450 2D6 (Homo sapiens) (P10635 whole entry, looked up): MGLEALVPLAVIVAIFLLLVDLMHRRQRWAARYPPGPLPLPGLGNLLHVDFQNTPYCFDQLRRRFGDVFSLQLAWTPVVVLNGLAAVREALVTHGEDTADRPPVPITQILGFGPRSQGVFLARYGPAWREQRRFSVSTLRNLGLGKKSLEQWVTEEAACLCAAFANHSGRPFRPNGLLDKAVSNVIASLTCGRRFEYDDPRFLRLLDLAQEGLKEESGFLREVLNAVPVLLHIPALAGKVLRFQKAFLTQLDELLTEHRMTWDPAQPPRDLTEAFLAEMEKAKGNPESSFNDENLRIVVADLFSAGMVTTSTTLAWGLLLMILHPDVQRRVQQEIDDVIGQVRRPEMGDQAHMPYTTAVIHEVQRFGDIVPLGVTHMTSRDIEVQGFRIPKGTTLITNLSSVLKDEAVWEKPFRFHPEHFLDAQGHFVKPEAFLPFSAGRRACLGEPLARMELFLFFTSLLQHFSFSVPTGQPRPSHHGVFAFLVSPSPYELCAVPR

AC50, inactive:
O=c1c(-c2cc(F)cc(F)c2)nc2cnc(N3CCNCC3)nc2n1Cc1cccs1, CCCCCCCCCCCCCCCCCC(=O)O[C@H](CC(=O)O)C[N+](C)(C)C, CCC(=O)NC(NC(=O)CC)C(Cl)Cl, O=C(OCc1ccc(Cl)cc1)c1ccccc1C(=O)c1ccccc1, COCCCNC(=O)c1c(N)n(/N=C/c2ccccn2)c2nc3ccccc3nc12, O=C(/C=C\c1ccc(O)c(O)c1)O[C@@H](Cc1ccc(O)c(O)c1)C(=O)O, COc1ccc(C2/C(=C(/O)c3ccc(Cl)cc3)C(=O)C(=O)N2CCN2CCOCC2)c(OC)c1 (stereo unspecified), CC1=Nc2ccccc2/C1=C\c1nc(-c2ccc(C(F)(F)F)cc2)oc1O, Cc1sc(=NC(=O)c2ccco2)n(C)c1-c1ccc(F)cc1, c1ccc(Nc2ncnc3ccc(-c4cccnc4)cc23)cc1, OC[C@H]1NC[C@@H](O)[C@@H](O)[C@H]1O, Cc1cc(OCC(F)(F)C(F)(F)C(F)(F)C(F)(F)C(F)(F)C(F)F)nc(N)n1, O=C(OCC#CCSc1nnc(-c2cccc3ccccc23)o1)c1ccco1, CC(=O)ON(C(C)=O)S(=O)(=O)c1ccc(Cl)cc1, CCN1C(=O)/C(=C2\SC(=S)N(CCCOC)C2=O)c2ccccc21, O=C(CSc1nncn1-c1ccccc1)Nc1ccc(N2CCOCC2)cc1, O=C(N/C(=C/c1ccco1)C(=O)N1CCCCCC1)c1cccs1, O=C(NNC(=O)c1cccnc1)Nc1cccc2ccccc12, O=S(=O)(O)c1nc2ccccc2n1Cc1ccccc1, C=C(NC(=O)C(=C)NC(=O)c1csc(C2=N[C@@H]3c4csc(n4)[C@@H]4NC(=O)c5csc(n5)[C@@H]([C@](C)(O)[C@H](C)O)NC(=O)[C@@H]5CSC(=N5)/C(=C/C)NC(=O)[C@@H]([C@H](C)O)NC(=O)c5csc(n5)[C@]3(CC2)NC(=O)[C@@H](C)NC(=O)C(=C)NC(=O)[C@@H](C)NC(=O)[C@@H]([C@@H](C)CC)N[C@H]2C=Cc3c([C@H](C)O)cc(nc3[C@@H]2O)C(=O)O[C@H]4C)n1)C(N)=O, COCCCNC(=O)/C=C/c1ccc(Cl)cc1, Cc1cccc(-c2noc(-c3cc4ccccc4oc3=O)n2)c1, C#CCSc1nncn1C(=O)/C=C/c1ccccc1, O=C(NCC1CCCO1)C(c1cccnc1)N(C(=O)Cc1cccs1)c1cccnc1 (stereo unspecified), O=C(CCl)Nc1ccc(Oc2cnc3ccccc3n2)cc1, COc1cccc(Nc2ncc3nc(-c4ccccc4)c(=O)n(C)c3n2)c1, COc1ccccc1NC(=S)NNC(=O)c1c(Cl)c(C)nn1C, Cc1nc2cnc(N(C)C)nc2n(Cc2ccc(F)cc2)c1=O, Clc1ccc(-c2nnc(-c3ccc(Br)cc3)c(N3CCSCC3)n2)cc1, C/C(CC(=O)NCc1ccco1)=N\NC(=O)Cc1ccc(Cl)cc1, CCN(CC)c1ccc2cc(C(C)=O)c(=O)oc2c1, Cc1nc2ccccc2n1CC(=O)N/N=C\c1ccccn1, COc1ccc(N2C(=O)CCC(C(=O)Nc3ccccn3)C2c2ccc(OC)c(OC)c2)cc1 (stereo unspecified), COC(=O)[C@@H]1[C@@H]2C[C@H]3c4[nH]c5cc(OC)ccc5c4CCN3C[C@@H]2C[C@H](OC(=O)c2cc(OC)c(OC)c(OC)c2)[C@H]1OC, O=[N+]([O-])c1cccnc1N1CCCCC1, CCNc1ncc2nc(-c3ccc(Cl)cc3)c(=O)n(C3CC3)c2n1, Cc1noc2ncnc(Oc3ccc4ccccc4c3)c12, c1cncc(CNc2ncncc2-c2cccnc2)c1, CCn1c(C)cc(/C=C2\SC(=O)N(CC(=O)Nc3ccc(C)c(C)c3)C2=O)c1C, COc1ccc(C(C(=O)NC2CCCCC2)N(C(=O)CCCC(=O)Nc2ccccn2)c2ccc3c(c2)OCCO3)cc1 (stereo unspecified), Cc1cc(=O)oc2cc(O)ccc12, Cc1ccc(-n2nc(C)c3c2OC(N)=C(C#N)C3c2ccco2)cc1 (stereo unspecified), Cc1cc(C)c(S(C)(=O)=O)c(Oc2ccc(F)cc2)n1, O=C(Nc1cccc2ncccc12)c1cccc(F)c1, Cc1ccc(C(=O)c2cn(-c3ccc(F)c(Cl)c3)nn2)cc1, CCN(CC)c1ncnc2c1sc1nc(C)cc(C)c12, COc1ccc(OCCSc2ncn[nH]2)cc1, COc1ccccc1C(=O)N/C(=C/c1ccc(Br)cc1)C(=O)NCC(=O)O, CC[C@H](Cc1c(I)cc(I)c(N)c1I)C(=O)O, CS(=O)(=O)Nc1cccc(-c2nc(N3CCOCC3)c3ccccc3n2)c1, CN(C(=O)COc1cccc(Br)c1)C1CCS(=O)(=O)C1 (stereo unspecified), O=C(O)CSc1cc(C(F)(F)F)nc(-c2ccccn2)n1, CCOc1ccc(/C(O)=C2/C(=O)C(=O)N(CCOCCO)C2c2cccnc2)cc1 (stereo unspecified), Cc1ccc(C(=O)NC(=S)NCC2CCCO2)cc1 (stereo unspecified), COc1ccc(/C=C(/C(=O)Nc2ccccc2C(=O)NC(C)C)c2ccccc2)cc1, CO[C@]1(NC(=O)Cc2cccs2)C(=O)N2C(C(=O)O)=C(COC(N)=O)CS[C@H]21, COc1ccc(Cc2n[nH]c(=O)c3ccccc23)cc1OC, COc1ccc(C(C)(C)C)cc1NC(=O)c1cncc(Br)c1, Cc1ccccc1-c1cc(C(=O)Nc2nc3c(s2)CCCC3)c2ccccc2n1, CC(=O)N1CCC2(CCCN(c3ccccn3)C2)CC1, CN(Cc1ccco1)c1ncncc1-c1cccc(C#N)c1, C[C@@H](O)[C@H]1C(=O)N2C(C(=O)O)=C(S[C@@H]3CN[C@H](C(=O)N(C)C)C3)[C@H](C)[C@H]12, O=[N+]([O-])c1ccc(/C=N/n2c(COc3ccccc3)n[nH]c2=S)cc1, Cc1ccc(NCCC(=O)c2ccc(Cl)c(Cl)c2)cc1, Cc1ccc(CS(=O)(=O)CCC(=O)NCc2ccccn2)cc1, N#Cc1cccc(NC(=O)N2CC[C@@]3(CCCN(C(=O)c4ccco4)C3)C2)c1, O=[N+]([O-])c1cccc(-c2nc(-c3ccncc3)no2)c1, Cc1nc2cnc(N3CCN(C)CC3)nc2n(Cc2ccc(F)cc2)c1=O

AC50, active:
COC(=O)[C@H](Cc1ccccc1)NC(=O)N1CCN(Cc2ccccc2)CC1 11.2 µM, c1ccc2c[n+](Cc3ccnc4ccccc34)ccc2c1 3.16 µM, CC(C)(Oc1ccc(Cl)cc1)C(=O)Nc1ccncc1 0.0316 µM, C[C@H](NCCC(c1ccccc1)c1ccccc1)c1ccccc1 0.158 µM, Cc1ccccc1-c1ccc2ncnc(N(C)C)c2c1 20 µM, Cc1ccc2ccccc2c1CSc1nc(N)nc2c1ncn2CC(C)C 3.98 µM, COc1ccc(CNc2ncncc2-c2ccc(C(=O)N(C)C)cc2)c(OC)c1 20 µM, FC(F)(F)c1ccccc1-c1ccc2ncnc(NC3CC3)c2c1 20 µM, O=C(COC(=O)c1cccnc1Nc1cccc(C(F)(F)F)c1)NCc1ccc2c(c1)OCO2 1.12 µM, COc1ccccc1/C=N/NC(=O)CC(=O)Nc1ccc(Cl)c(Cl)c1 28.2 µM, CN(C)c1ccc(-c2cc(-n3ccnc3)ncn2)cc1 7.94 µM, O=C(c1ccco1)N1CCC2(CC1)CCN(C(c1ccccc1)c1ccccc1)CC2 5.01 µM, COc1ccc(-c2csc3c2[N+]2=CCC=C2C3=O)cc1 3.16 µM, COc1ccc(-c2cc(C(F)(F)F)nc(NCc3cccnc3)n2)cc1 31.6 µM, COc1ccccc1CN1CC[C@@]2(CCCN(S(=O)(=O)c3ccccc3)C2)C1 0.01 µM, c1csc(CNc2ccnc(-c3ccc4c(c3)OCO4)n2)c1 0.501 µM, COc1cccc(-c2cncnc2NCc2ccc(OC)cc2OC)c1 7.94 µM, COc1ccc(CNc2ccnc(-c3cccnc3)n2)c(OC)c1 10 µM, COc1ccc([N+](=O)[O-])cc1NC(=O)CC(C)c1ccccc1 (stereo unspecified) 11.2 µM, CN(C)Cc1ccccc1-c1nc(NC2CC2)c2ccccc2n1 3.98 µM

activity, negative = inhibition, inactive:
Nc1nc(N)c(N=Nc2ccc(C(=O)O)c(O)c2)c(N)n1 -8.46% [at 11.4 µM], CNC[C@H](O)[C@H](O)[C@H](O)[C@H](O)CO -3.38% [at 25.6 µM], Cc1cc2ccc(OC(=O)c3ccc(N=C(N)N)cc3)cc2oc1=O -7.56% [at 11.4 µM], O=C(O)c1ccc(SSc2ccc(C(=O)O)cn2)nc1 -10.6% [at 11.4 µM], N[C@@H](CSCc1ccc(I)cc1)C(=O)O 3.9% [at 11.4 µM], Oc1cc(O)c2c(c1)O[C@@H](c1ccc(O)c(O)c1)[C@H](O[C@@]1(c3cc(O)c(O)c(O)c3)Oc3cc(O)cc(O)c3[C@H](O)[C@@H]1O)C2 -0.664% [at 11.4 µM], C/C(=N\NC(N)=S)c1ccc[nH]1 7.95% [at 11.4 µM], CCOC(=O)CCN1C(=O)[C@H]2[C@H]3[C@H](O)[C@H](O)C/C(=N/OC/C=C(\C)CCC=C(C)C)[C@@H]3CC[C@@H]2C1=O 0.883% [at 11.4 µM], COc1ccc2nccc(SCC(=O)O)c2c1 -10.3% [at 11.4 µM], NS(=O)(=O)c1ccc(NC(=O)Nc2cccc3ccccc23)cc1 -5.78% [at 11.4 µM], CCCNC(=O)OC[C@H]1O[C@@H](CCO/N=C2/[C@H]3O[C@@H]3[C@@H](O)[C@H]3[C@H]2CCn2c(=O)n(-c4ccccc4)c(=O)n23)C=C[C@@H]1Oc1ccc(OC)cc1 10.6% [at 11.4 µM], COc1ccc2c3c([nH]c2c1)[C@H]1C[C@@H]2[C@@H](C[C@@H](O)[C@H](OC)[C@H]2C(=O)O)CN1CC3 7.15% [at 11.4 µM], CC(C)[C@H](Sc1nc(N)nc2nc[nH]c12)C(=O)O 2.46% [at 11.4 µM]
